Compound activity (PubChem)
LANA DNA inh: inhibitors of KSHV LANA C-terminal domain DNA binding. MBP-C-LANA/FAM-LBS DNA binding, fluorescence polarization. 340,000 compounds, 0.078% hits. AID 504423. inhibition, % at 9 µM;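 active = highest replicate inhibition at or above 60% at 9 µM, even if other replicates fall short; inactive = all replicates below 60% inhibition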
N-glyco inh: blocks N-linked glycosylation in D54 reporter cells | D54 ERlucT glycosylation luciferase reporter, 24 h; percent of 100 nM tunicamycin response | reporter increase, % at 12.5 µM | 360,000 compounds, 0.23% hits;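 active = mean luciferase reporter signal, scaled so untreated is 0 and the glycosylation-blocking control 100, at or above a set limit in every replicate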;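 note: luciferase carries N-glycosylation sites so blocking glycosylation raises the light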
Keap1-Nrf2 PPI: inhibitors of human Keap1-Nrf2 protein-protein interaction; Q14145; Keap1 Kelch-Nrf2 peptide fluorescence polarization, 1536-well; inhibition, % at 9.4 µM; 340,000 compounds, 0.15% hits; AID 504523; in the data active = inhibition above about 12%;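 note: human Keap1 Kelch domain with fluorescein labeled Nrf2 9mer peptide probe; higher means more block of Keap1 binding to Nrf2 peptide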
Target sequence (Q14145 whole entry, looked up, the tested form may be a part): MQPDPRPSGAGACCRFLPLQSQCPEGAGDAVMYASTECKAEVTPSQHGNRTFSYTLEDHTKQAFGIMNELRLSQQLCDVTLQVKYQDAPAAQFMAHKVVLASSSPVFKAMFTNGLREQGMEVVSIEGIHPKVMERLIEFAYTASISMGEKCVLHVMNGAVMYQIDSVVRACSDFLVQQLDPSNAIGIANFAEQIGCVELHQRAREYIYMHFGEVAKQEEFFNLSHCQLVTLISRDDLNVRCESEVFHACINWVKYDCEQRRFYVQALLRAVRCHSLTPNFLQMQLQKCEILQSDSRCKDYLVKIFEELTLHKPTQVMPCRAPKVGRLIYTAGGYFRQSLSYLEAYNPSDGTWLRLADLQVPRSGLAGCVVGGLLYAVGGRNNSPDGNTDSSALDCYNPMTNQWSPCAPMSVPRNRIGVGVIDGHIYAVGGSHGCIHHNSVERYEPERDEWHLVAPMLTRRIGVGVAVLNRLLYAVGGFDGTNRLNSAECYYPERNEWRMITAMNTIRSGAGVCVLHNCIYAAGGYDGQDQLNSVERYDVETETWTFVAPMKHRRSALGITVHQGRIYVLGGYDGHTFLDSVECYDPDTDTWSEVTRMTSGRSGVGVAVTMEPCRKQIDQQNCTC
Casp6 inh: blocks human caspase-6 cleavage activity; P55212; purified caspase-6, Z-VEID-R110 cleavage fluorescence; inhibition, % at 12.5 µM; 350,000 compounds, 0.53% hits;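 active = mean inhibition across replicates at least about 35%, with every replicate also reaching that limit, limit read from the data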
NSD2 HMT inh: blocks human histone methyltransferase NSD2. O96028. inhibition, % at 12.5 µM. NSD2 peptide methylation, AlphaScreen, 120 min. 310,000 compounds, 0.54% hits; in the data active = inhibition above about 50%
HDAC3 inh: inhibitors of human histone deacetylase 3; 320,000 compounds, 0.15% hits; inhibition, % at 8.3 µM; AID 2718; recombinant HDAC3, fluorogenic peptide/trypsin coupled, fluorescence; in the data active = inhibition above about 26%, passing the limit was not always enough
Numbers stand for hits; . = inactive; / = no result shown. A selection: hits, their analogues and other compounds. The true share with any hit is near 1.1%.

SMILES | LANA DNA inh | N-glyco inh | Keap1-Nrf2 PPI | Casp6 inh | NSD2 HMT inh | HDAC3 inh
O=C(NN1C(=O)/C(=C/C=C/c2ccco2)SC1=S)c1ccncc1 | / | . | / | 76.1 | / | /
Cc1ccc2nc(N3C(=O)C(O)=C(C(=O)c4ccco4)C3c3ccc(C)o3)sc2c1 (stereo unspecified) | . | . | . | . | / | .
CCOc1ccc(C2Nc3ccc4ccccc4c3-c3c2c(=O)oc2ccccc32)cc1 (stereo unspecified) | . | . | . | / | . | .
O=c1[nH]c(Nc2ccccc2)cc2ccccc12 | . | . | . | / | 82 | .
COC(=O)c1cc(OC)c(OC)cc1NC(=S)NC(=O)c1ccco1 | . | 40 | . | . | . | .
O=C(c1ccc(Cl)c(S(=O)(=O)N2CCCCC2)c1)N1CCN(Cc2ccccc2)CC1 | . | 28.7 | . | . | . | .
CN1C(=O)c2cccc3c(S(=O)(=O)N(C)C)ccc1c23 | . | . | . | . | . | .
N#Cc1c(SCC(=O)Nc2nccs2)sc2c(O)cc(=O)[nH]c12 | . | . | . | 82 | . | .
Cc1cccc(-n2c(C)nc3cc(C(=O)NCCN4CCOCC4)ccc32)c1 | / | . | / | 89 | . | /
CCCSc1nnc(NC(=O)CSc2sc3c(O)cc(=O)[nH]c3c2C#N)s1 | . | . | . | 45 | . | .
C[C@@H]1CN([C@@H](C)CO)C(=O)c2cc(NS(=O)(=O)c3ccccc3)ccc2O[C@@H](C)CCCCO[C@@H]1CN(C)C | / | / | / | . | / | /
CO[C@H]1CN(C)C(=O)c2ccc(NC(=O)c3cnccn3)cc2OC[C@@H](C)N(C(=O)C2CC2)C[C@H]1C | / | / | / | . | / | /
O=c1[nH]c(=S)[nH]c2nc(-c3ccccc3)cnc12 | . | . | . | . | . | .
O=C(CC1SC(N2CCCC2)=NC1=O)Nc1ccc(C(=O)Nc2ncccc2O)cc1 (stereo unspecified) | . | . | . | . | . | 94
C#CCOCCOCCOCCNc1nc(N2CCN(C(=O)CCCCCCCCCCNC(=O)[C@H](CCCN=C(N)N)n3cc(C[C@@H](C)CC)nn3)CC2)nc(N2CCN(C(=O)CCCCCCCCCCNC(=O)[C@@H]([C@H](C)CC)n3cc(CCCCCN)nn3)CC2)n1 | / | / | / | / | / | 33
C[C@H](CO)N1C[C@H](C)[C@H](CN(C)C(=O)CC2CC2)Oc2cc(C#C[C@@H](C)O)ccc2S1(=O)=O | / | / | / | . | / | /
O=S(=O)(c1ccc(F)cc1)N1CC[C@@H]2[C@H]1c1cc(Br)ccc1N[C@@H]2CO | / | / | / | . | / | /
O=C1[C@H]2[C@@H](c3ccc(F)cc3)N3C(=O)N(c4cccc(F)c4)C(=O)[C@@]3(Cc3ccccc3)[C@H]2C(=O)N1C1CCCCC1 | . | . | . | / | / | .
Cc1noc(C)c1NC(=O)Nc1cccc2c1O[C@H](CN(C)Cc1ccc(C(=O)Nc3ccccc3N)cc1)[C@H](C)CN([C@H](C)CO)C2=O | / | / | / | . | / | /
COc1ccccc1N1C(=O)Cc2ccccc2C1=O | . | . | . | 48.8 | / | .
CC(=O)N(C)C[C@@H]1Oc2ncc(C#Cc3cccc(F)c3)cc2C(=O)N([C@@H](C)CO)C[C@@H]1C | / | / | / | . | / | /
C[C@H]1CN([C@@H](C)CO)C(=O)c2cc(C#CC3(O)CCCC3)cnc2O[C@H]1CN(C)Cc1ccccn1 | / | / | / | . | / | /
Cc1cc(C)cc(C(=O)N/N=C/c2ccoc2)c1 | . | . | . | . | . | .
Cc1ccc(NC(=O)CN(C)C(=O)Cn2ncc(Cl)c(Cl)c2=O)cc1 | . | . | . | 41 | . | .
O=C(C[C@H]1CC[C@H](NC(=O)CCN2CCCCC2)[C@H](CO)O1)Nc1ccc(-c2ccccc2)cc1 | / | / | / | . | / | /
SMILES | LANA DNA inh | N-glyco inh | Keap1-Nrf2 PPI | Casp6 inh | NSD2 HMT inh | HDAC3 inh
COc1ccc(C(=O)n2cc(C(=O)c3cc(C)ccc3O)cn2)cc1OC | . | . | . | . | / | 53
COc1ccc(-c2nn(-c3ccccc3)cc2C(=O)Nc2cccc(C(=O)O)c2)cc1[N+](=O)[O-] | . | . | . | 67 | . | .
CC(=O)CSc1nnc(Cc2ccc([N+](=O)[O-])cc2)o1 | . | . | . | / | . | 27.9
O=C(C1CCOCC1)N1CC(=O)N2[C@H](CO)[C@@H](c3ccc(-c4cccnc4)cc3)[C@@H]2C1 | / | / | / | . | / | /
Cc1noc(C)c1NC(=O)N(C)C[C@@H]1Oc2c(NC(=O)Nc3cccc4ccccc34)cccc2C(=O)N([C@@H](C)CO)C[C@@H]1C | / | / | / | . | / | /
CC(=O)N(C)c1ccc(N=Cc2cc3c(cc2[N+](=O)[O-])OCO3)cc1 | . | . | . | 36.0 | / | .
C[C@H]1CN([C@@H](C)CO)C(=O)c2cc(C#CCN(C)C)cnc2O[C@H]1CN(C)Cc1ccc(C(=O)O)cc1 | / | / | / | . | / | /
O=C(c1ccco1)[C@@H]1[C@@H]2C(=O)N(c3ccccc3)C(=O)[C@@H]2C2c3ccccc3C=CN21 (stereo partly specified) | . | . | . | / | / | .
C[C@@H]1CCCCO[C@H](CN(C)C(=O)Nc2ccc(F)cc2)[C@H](C)CN([C@@H](C)CO)C(=O)c2cc(NS(=O)(=O)c3cccs3)ccc2O1 | / | / | / | . | / | /
